Experiment [1] can be described thus: qHTS assay to identify small molecule antagonists of the thyroid receptor (TR) signaling pathway - cell viability counter screen (AID 743064). Also: nearly all actives have a fitted effect of over 50% in size. Also: potency is read from the fitted curve at half-maximal effect. An outline of the steps: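 Viability of T3-stimulated (1 nM final) GH3.TRE-Luc cells is measured by CellTiter-Fluor fluorescence after 23.5 h compound exposure at 37 °C plus 30 min reagent incubation.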
A short description of experiment [2]: qHTS assay to identify small molecule antagonists of the thyroid receptor (TR) signaling pathway (AID 743065). Also: nearly all actives have a fitted effect of over 55% in size. Also: potency is read from the fitted curve at half-maximal effect. An outline of the steps: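 GH3.TRE-Luc rat pituitary cells (two TREs driving luciferase) were dosed with compound, then stimulated with 1 nM T3 (final) for 23.5 h at 37 C. ONE-Glo luminescence was the read-out, with CellTiter-Fluor fluorescence as the cytotoxicity counter-screen.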

In experiment [3] the test system is thyroid hormone receptor (rat, GH3 cells). Nature of the experiment: qHTS assay to identify small molecule agonists of the thyroid receptor (TR) signaling pathway (AID 743066; calls by dose curve). In general terms: qHTS replaces the single test concentration by a dilution series.
The nature of experiment [4]: qHTS assay to identify small molecule antagonists of the estrogen receptor alpha (ER-alpha) signaling pathway - cell viability counter screen (AID 743074; calls by dose curve; also: nearly all actives have a fitted effect of over 45% in size; also: potency is read from the fitted curve at half-maximal effect).
A short description of experiment [5]: qHTS assay to identify small molecule antagonists of the estrogen receptor alpha (ER-alpha) signaling pathway using the BG1 cell line - cell viability counter screen (AID 743081).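 Also: compound given together with 17beta-estradiol as the ER stimulus; nearly all actives have a fitted effect of over 45% in size.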 Also: potency is read from the fitted curve at half-maximal effect.
The target of another experiment is Aromatase (Homo sapiens) (UniProt P11511). Nature of the experiment: qHTS assay to identify aromatase inhibitors (AID 743083). Also: nearly all actives have a fitted effect of over 55% in size. Also: potency is read from the fitted curve at half-maximal effect.
Aromatase (Homo sapiens), sequence (P11511 whole entry, looked up): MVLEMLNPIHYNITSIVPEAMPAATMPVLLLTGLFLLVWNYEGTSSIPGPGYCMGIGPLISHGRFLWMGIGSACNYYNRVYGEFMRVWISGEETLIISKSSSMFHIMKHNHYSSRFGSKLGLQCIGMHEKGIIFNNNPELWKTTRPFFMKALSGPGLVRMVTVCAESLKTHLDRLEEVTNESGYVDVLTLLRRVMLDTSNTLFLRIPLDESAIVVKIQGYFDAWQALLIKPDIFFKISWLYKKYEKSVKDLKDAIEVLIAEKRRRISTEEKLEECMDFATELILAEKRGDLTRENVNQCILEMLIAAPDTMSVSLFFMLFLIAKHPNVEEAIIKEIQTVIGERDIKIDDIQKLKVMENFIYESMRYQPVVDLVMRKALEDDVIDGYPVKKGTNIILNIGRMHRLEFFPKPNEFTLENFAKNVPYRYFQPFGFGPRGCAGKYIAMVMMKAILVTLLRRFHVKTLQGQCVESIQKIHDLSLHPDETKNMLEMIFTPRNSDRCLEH
A short description of experiment [6]: qHTS assay to identify aromatase inhibitors - cell viability counter screen (AID 743084).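 Also: cells stimulated with testosterone during compound exposure; nearly all actives have a fitted effect of over 55% in size.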 Also: potency is read from the fitted curve at half-maximal effect.
In experiment [7] the target is Aryl hydrocarbon receptor (Homo sapiens) (UniProt P35869). Briefly: qHTS assay to identify small molecule that activate the aryl hydrocarbon receptor (AhR) signaling pathway (AID 743085).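 Also: HG2L7.5c1 human HepG2 liver cells with stably integrated DRE-driven firefly reporter; nearly all actives have a fitted effect of over 15% in size.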 An outline of the steps:
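A multiplexed format paired cell viability (CellTiter-Fluor fluorescence) with AhR-dependent luciferase output (ONE-Glo luminescence) in the same wells of HepG2 DRE-luc cells after 24 h compound exposure at 37C.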

Experiment [8] in a line: qHTS assay to identify small molecule that activate the aryl hydrocarbon receptor (AhR) signaling pathway - cell viability counter screen (AID 743086). Also: nearly all actives have a fitted effect of over 45% in size. Also: potency is read from the fitted curve at half-maximal effect. In a few lines: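 HepG2-AhR-luc (HG2L7.5c1) cells, 4000/well, treated 24 h at 37 C with compound; viability measured as CellTiter-Fluor fluorescence after 30 min in the same wells as the luciferase read.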
The nature of experiment [9]: qHTS assay to identify small molecule antagonists of the peroxisome proliferator-activated receptor gamma (PPARg) signaling pathway - cell viability counter screen (AID 743194). Also: nearly all actives have a fitted effect of over 55% in size. Also: potency is read from the fitted curve at half-maximal effect. As to conditions: Potency: co-treated with 50 nM rosiglitazone unless noted. In a few lines:
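Cytotoxicity counter screen in PPARg-bla HEK293H cells, same wells as reporter assay. Compounds plus 50 nM rosiglitazone (final) for 17 h at 37 C, then viability read by CellTiter-Glo luminescence.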

Experiment [10] in a line: qHTS assay for small molecule agonists of the antioxidant response element (ARE) signaling pathway (AID 743202; active = well fitted activation curve with a large enough effect in the signal ratio in the repeat runs, not every such curve was filed as active; inconclusive = weak or mixed curves, or effect the other way; inactive = no such curve, though single readings can be large or run the other way; the % refers to the signal ratio). In a few lines:
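HepG2 ARE-bla cells; 16 h treatment at 37 C; FRET-based beta-lactamase fluorescence read after 2 h substrate incubation at room temperature.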

Experiment [11] in a line: qHTS assay for small molecule agonists of the antioxidant response element (ARE) signaling pathway - cell viability counter screen (AID 743203; calls by dose curve; also: nearly all actives have a fitted effect of over 55% in size; also: potency is read from the fitted curve at half-maximal effect). An outline of the steps:
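ATP content via CellTiter-Glo luminescence served as the viability measure. Cells: ARE-bla HepG2, 2,000 per well. Exposure: 16 hrs, 37C/5% CO2.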

Experiment [12] can be described thus: qHTS assay for small molecule activators of the heat shock response signaling pathway - cell viability counter screen (AID 743209). Also: nearly all actives have a fitted effect of over 50% in size. Also: potency is read from the fitted curve at half-maximal effect. An outline of the steps:
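Compounds dissolved in DMSO were added to overnight-plated HSE-bla HeLa cells and left 5 h at 37 C. Cell viability was quantified by luminescence using CellTiter-Glo.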

Experiment [13] in a line: qHTS assay for small molecule activators of the heat shock response signaling pathway (AID 743210; active = well fitted activation curve with a large enough effect in the signal ratio in the repeat runs, with a control signal flat, not every such curve was filed as active; inconclusive = weak or mixed curves; the % refers to the signal ratio;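 also: HeLa cells with beta-lactamase reporter driven by heat shock elements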). In a few lines: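 Following overnight attachment, HSE-bla HeLa cells received test compounds for 5 h at 37 C; beta-lactamase activity was then detected via FRET substrate fluorescence.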
In experiment [14] the target is Estrogen receptor (Homo sapiens) (UniProt P03372). Nature of the experiment: qHTS assay to identify small molecule antagonists of the estrogen receptor alpha (ER-alpha) signaling pathway (AID 743069; active = well fitted curve in the direction sought with a large enough effect in the signal ratio in the repeat runs, not every such curve was filed as active; inconclusive = weak or mixed curves, or effect the other way; inactive = no such curve, though single readings can be large or run the other way; the % refers to the signal ratio; also: potency is read from the fitted curve at half-maximal effect). In a few lines: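 In this cell-based reporter format, GripTite HEK293 cells harbouring ER-alpha-UAS-bla were grown overnight with 2% charcoal-stripped FBS, dosed with DMSO-dissolved compounds, then challenged with 17beta-estradiol. After 18 hr at 37C, beta-lactamase activity was detected by FRET fluorescence.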
Estrogen receptor (Homo sapiens), sequence (P03372 whole entry, looked up): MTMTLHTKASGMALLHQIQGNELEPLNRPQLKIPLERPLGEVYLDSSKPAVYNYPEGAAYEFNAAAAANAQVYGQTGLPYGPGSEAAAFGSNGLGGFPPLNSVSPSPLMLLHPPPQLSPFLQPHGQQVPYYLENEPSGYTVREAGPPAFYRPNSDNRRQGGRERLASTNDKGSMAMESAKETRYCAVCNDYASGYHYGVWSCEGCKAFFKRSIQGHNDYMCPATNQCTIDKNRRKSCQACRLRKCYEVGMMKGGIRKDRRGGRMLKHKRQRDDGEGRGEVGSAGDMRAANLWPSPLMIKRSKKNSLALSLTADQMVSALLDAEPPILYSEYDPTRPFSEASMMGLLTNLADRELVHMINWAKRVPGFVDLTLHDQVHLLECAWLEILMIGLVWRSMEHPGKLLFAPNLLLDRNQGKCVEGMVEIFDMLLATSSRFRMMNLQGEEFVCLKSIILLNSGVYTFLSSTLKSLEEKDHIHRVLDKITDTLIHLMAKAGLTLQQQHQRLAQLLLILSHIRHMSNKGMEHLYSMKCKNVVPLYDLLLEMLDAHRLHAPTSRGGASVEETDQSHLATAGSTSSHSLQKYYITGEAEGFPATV

Experiment [15] shares this target. Briefly: qHTS assay to identify small molecule agonists of the estrogen receptor alpha (ER-alpha) signaling pathway (AID 743075; calls by dose curve; also: potency is read from the fitted curve at half-maximal effect).
Experiment [16] has the same target. Nature of the experiment: qHTS assay to identify small molecule agonists of the estrogen receptor alpha (ER-alpha) signaling pathway using the BG1 cell line (AID 743079). Also: nearly all actives have a fitted effect of over 20% in size. Also: potency is read from the fitted curve at half-maximal effect. Conditions: BG1Luc4E2 cells, ERE-luciferase agonist, 22 h; activation: at 70.3 µM (top of the series) unless noted.
Experiment [17] addresses Peroxisome proliferator-activated receptor gamma (Homo sapiens) (UniProt P37231). Nature of the experiment: qHTS assay to identify small molecule agonists of the peroxisome proliferator-activated receptor gamma (PPARg) signaling pathway (AID 743094; active = well fitted activation curve with a large enough effect in the signal ratio in the repeat runs, not every such curve was filed as active; inconclusive = weak or mixed curves, or effect the other way; inactive = no such curve, though single readings can be large or run the other way; the % refers to the signal ratio). In a few lines:
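Agonism was assessed in a beta-lactamase reporter system, HEK293H cells with a stably integrated UAS-bla construct under PPARg control; the 17 h treatment at 37C preceded a 1 h room-temperature FRET substrate read.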

Experiment [18] shares this target. Briefly: qHTS assay to identify small molecule antagonists of the peroxisome proliferator-activated receptor gamma (PPARg) signaling pathway (AID 743191; calls by dose curve; also: nearly all actives have a fitted effect of over 30% in size; also: potency is read from the fitted curve at half-maximal effect). In a few lines: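 GeneBLAzer PPARg UAS-bla HEK293H cells, 5 h post-plating, exposed to compounds 17 h at 37C. LiveBLAzer B/G FRET substrate added for 1 h at room temperature; beta-lactamase reporter read by fluorescence intensity.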

Experiment [19] can be described thus: qHTS assay to identify small molecule antagonists of the estrogen receptor alpha (ER-alpha) signaling pathway using the BG1 cell line (AID 743080; calls by dose curve;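 also: BG1 cells stimulated with 17beta-estradiol alongside compound; nearly all actives have a fitted effect of over 25% in size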; also: potency is read from the fitted curve at half-maximal effect). In a few lines: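 After 5 days in phenol-red-free 10% charcoal-stripped FBS medium, BG1-Luc-4E2 cells were seeded, left 24 h at 37 C, co-treated with compounds and 17beta-estradiol for 21.5 h, then assayed for viability and luciferase.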

“And” between values parts separate entries of the source, which are not always exact repeats. Identical values can stand only once. Some compounds were tested as several samples or in several runs, with calls that do not always agree. The source made the active and inactive calls. Unless noted, calls follow the shape of the dose curve; as a rule, active = well fitted curve in the direction sought with a large enough effect in the repeat runs; inconclusive = weak or mixed curves; inactive = no such curve, though single readings can be large; an effect the other way counts as inactive or inconclusive.

Aryl hydrocarbon receptor (Homo sapiens), sequence (P35869 whole entry, looked up): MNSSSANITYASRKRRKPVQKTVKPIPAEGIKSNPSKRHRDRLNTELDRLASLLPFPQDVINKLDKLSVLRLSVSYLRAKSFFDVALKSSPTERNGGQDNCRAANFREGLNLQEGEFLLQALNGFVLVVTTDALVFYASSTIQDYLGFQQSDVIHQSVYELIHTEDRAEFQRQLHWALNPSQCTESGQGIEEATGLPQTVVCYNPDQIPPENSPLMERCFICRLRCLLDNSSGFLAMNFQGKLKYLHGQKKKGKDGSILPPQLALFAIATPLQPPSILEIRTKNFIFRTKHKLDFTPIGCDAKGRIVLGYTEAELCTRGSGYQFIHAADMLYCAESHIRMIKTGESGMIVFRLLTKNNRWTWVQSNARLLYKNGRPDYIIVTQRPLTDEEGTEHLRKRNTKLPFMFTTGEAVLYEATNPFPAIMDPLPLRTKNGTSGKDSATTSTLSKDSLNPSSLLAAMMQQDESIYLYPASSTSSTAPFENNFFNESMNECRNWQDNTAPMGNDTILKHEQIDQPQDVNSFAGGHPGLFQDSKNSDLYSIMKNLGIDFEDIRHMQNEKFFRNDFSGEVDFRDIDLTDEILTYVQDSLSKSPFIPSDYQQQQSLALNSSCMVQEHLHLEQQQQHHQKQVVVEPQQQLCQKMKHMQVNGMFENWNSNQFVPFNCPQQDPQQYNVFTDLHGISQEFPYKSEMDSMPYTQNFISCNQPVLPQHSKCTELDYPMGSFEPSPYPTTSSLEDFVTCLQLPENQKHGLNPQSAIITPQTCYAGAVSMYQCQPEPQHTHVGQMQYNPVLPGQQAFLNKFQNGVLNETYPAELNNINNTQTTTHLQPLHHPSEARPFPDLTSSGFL
Peroxisome proliferator-activated receptor gamma (Homo sapiens), sequence (P37231 whole entry, looked up): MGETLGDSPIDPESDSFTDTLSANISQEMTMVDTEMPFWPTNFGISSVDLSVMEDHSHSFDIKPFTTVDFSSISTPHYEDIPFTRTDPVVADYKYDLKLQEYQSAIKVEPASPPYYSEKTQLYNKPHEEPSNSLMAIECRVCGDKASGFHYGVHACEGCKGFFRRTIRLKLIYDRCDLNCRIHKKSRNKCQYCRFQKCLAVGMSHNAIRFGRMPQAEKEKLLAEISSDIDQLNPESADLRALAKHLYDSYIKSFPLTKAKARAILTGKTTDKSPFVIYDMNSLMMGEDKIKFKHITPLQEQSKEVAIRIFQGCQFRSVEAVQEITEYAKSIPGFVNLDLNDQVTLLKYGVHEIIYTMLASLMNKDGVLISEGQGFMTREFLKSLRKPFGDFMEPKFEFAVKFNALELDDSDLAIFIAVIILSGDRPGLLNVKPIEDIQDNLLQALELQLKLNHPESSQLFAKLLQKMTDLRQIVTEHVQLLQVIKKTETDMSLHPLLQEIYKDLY

Take `[Cl-].[Cl-].[Cl-].[Fe+3]`: the Potency result (in [1]; in experiment [2]; in experiment [3]; in experiment [4]; in experiment [5]; in the experiment with Aromatase (Homo sapiens)) was “inactive” each time. Further, the Potency entry in [6], in experiment [7], in [8], in experiment [9], in experiment [10] and in [11] was “inactive” throughout. Besides, the Potency entry in [12] and in experiment [13] was “inactive” throughout.
In the case of `N#Cc1c(Cl)c(Cl)c(Cl)c(C#N)c1Cl`, the Potency in [1] is 847 nM (active) and 193 nM (active); in [2] it was 476 nM (active) and 172 nM (active); in experiment [14], 3.4 µM [inconclusive] (active); in experiment [4], 42.8 µM (active) and 54.9 µM (active); in experiment [15] it was 87.1 µM [inconclusive] (active); in experiment [5], 53.4 µM (active) and 61.1 µM (active). For the same molecule, the Potency with Aromatase (Homo sapiens) is 1.51 µM (active) and 969 nM (active); in experiment [6] it was 1.69 µM (active) and 1.93 µM (active); in experiment [8], “inactive and 21.7 µM (active)”; in [9], 2.41 µM (active) and 1.55 µM (active); in experiment [11], 10.7 µM (active) and 3.86 µM (active); in experiment [12], 854 nM (active) and 616 nM (active). Also, in experiment [7], the Potency result was “inactive”.
For the molecule `CC(C)(c1ccccc1)c1ccc(O)cc1`, the Potency was 48.2 µM (active) and 61.1 µM (active) in [1]; 24.3 µM [inhibitor] (active) in experiment [14]; 4.33 µM [inconclusive] (active) and 3.89 µM [inconclusive] (active) in experiment [15]; 1.08 µM (active) and 686 nM (active) in experiment [16]; 30.4 µM (active) and 30.6 µM (active) in the experiment with Aromatase (Homo sapiens); 48.2 µM (active) in experiment [6]. Also, the Potency in experiment [11] is 60.6 µM (active). The Potency result in experiment [3], in [4], in [5], in [7], in [17] and in [18] was “inactive” throughout. In addition, the Potency result in experiment [12] and in experiment [13] was “inactive” in each case.
Take `CNC(=S)S`: the Potency result in experiment [1], in [14], in [4], in [15], in [16] and in experiment [19] was “inactive” throughout. The Potency entry (in experiment [5]; in the experiment with Aromatase (Homo sapiens); in experiment [6]; in [7]; in experiment [8]; in experiment [17]) was “inactive” throughout. In addition, the Potency result in experiment [18], in [9], in [10], in [11] and in [12] was “inactive” each time.
For the molecule `CCC[CH2][Sn]([Cl])([CH2]CCC)[CH2]CCC`, the Potency is 307 nM (active) and 386 nM (active) in [1]; 194 nM (active) and 273 nM (active) in experiment [2]; 693 nM (active) and 1.55 µM (active) in experiment [4]; 274 nM (active) and 486 nM (active) in experiment [19]; 2.74 µM (active) and 1.72 µM (active) in [5]; 2.74 µM (active) and 2.17 µM (active) with Aromatase (Homo sapiens). Besides, the Potency was 1.54 µM (active) and 3.06 µM (active) in experiment [6]; 2.17 µM (active) and 3.44 µM (active) in experiment [8]; 1.38 µM (active) and 1.1 µM (active) in [9]; 771 nM (active) and 1.09 µM (active) in [11]; 1.74 µM (active) and 2.75 µM (active) in [12]. Also, the Potency entry in [7] was “inactive”.
As to `CCOP(=O)(O)OCC` (tested in a mixture with another compound), the Potency result was “inactive and 7.63 µM (active)” in [1]; “inactive and 27.3 µM (active)” in experiment [4]; “inactive and 54 µM (active)” in [5]; “inactive and 24.1 µM (active)” in [6]; “inactive and 30.4 µM (active)” in experiment [8]; “inactive and 17.1 µM (active)” in [11]. Besides, the Potency result in experiment [3], in experiment [10] and in [12] was “inactive” each time.
For `COc1ccc(CO)cc1`, the Potency result (in [1]; in experiment [2]; in [3]; in experiment [4]; in experiment [5]; in the experiment with Aromatase (Homo sapiens)) was “inactive” each time. In addition, the Potency result in experiment [6], in experiment [7], in [8], in experiment [9], in experiment [10] and in experiment [11] was “inactive” in each case. In addition, the Potency result in [12] and in experiment [13] was “inactive” each time.
Consider `CC(C)=CC1C(C(=O)OCN2C(=O)C3=C(CCCC3)C2=O)C1(C)C` (configuration not stated), for which the Potency result (in experiment [3]; in experiment [4]; in [5]; with Aromatase (Homo sapiens); in experiment [6]; in [7]) was “inactive” throughout. The Potency result in [8], in [17], in experiment [9], in experiment [10], in [11] and in [12] was “inactive” each time. In addition, the Potency in experiment [18] was 11.9 µM (active).

The record behind these values is PubChem BioAssay (Tox21).
